Values joined by “and” are separate entries in the source; they are usually repeats but may differ in a detail not shown here. Equal entries are not always repeated. Inconclusive results are not listed. More than one record can exist for a structure, and the calls need not agree. Active and inactive are the calls of the source. Unless noted, the call rests on the fitted dose curve; in most records, active means well fitted curve in the direction sought with a large enough effect in the repeat runs; inconclusive means weak or mixed curves; inactive means no such curve, though single readings can be large; an effect the other way counts as inactive or inconclusive.
Experiments:
[1] = qHTS assay for identifying genotoxic compounds that show differential cytotoxicity against isogenic chicken DT40 cell lines with known DNA damage response pathways - wild type cell line (AID 743012); further: nearly all actives have a fitted effect of over 60% in size; further: potency means the concentration at half of the fitted maximal effect
In short: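 300 wt DT40 cells/well; cpd (DMSO) pintool-transferred after ~0.5 h at 37 C/5% CO2; 40 h incubation; CellTiter-Glo added, 30 min RT; luminescence read.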

[2] = qHTS assay for identifying genotoxic compounds that show differential cytotoxicity against isogenic chicken DT40 cell lines with known DNA damage response pathways - Rad54/Ku70 mutant cell line (AID 743015); further: nearly all actives have a fitted effect of over 60% in size; further: potency means the concentration at half of the fitted maximal effect
[3] = qHTS assay to identify small molecule antagonists of the androgen receptor (AR) signaling pathway - cell viability counter screen (AID 743033; further: nearly all actives have a fitted effect of over 45% in size; further: potency means the concentration at half of the fitted maximal effect)
[4] = qHTS assay to identify small molecule antagonists of the androgen receptor (AR) signaling pathway using the MDA cell line - cell viability counter screen (AID 743041; further: nearly all actives have a fitted effect of over 45% in size; further: potency means the concentration at half of the fitted maximal effect)
In short: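 In this qHTS counter assay, fluorescence intensity after CellTiter-Fluor addition indicated viability of MDA-kb2 AR-luc cells given compounds and R1881 for 16 h at 37C.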

[5] = qHTS assay for identifying genotoxic compounds that show differential cytotoxicity against isogenic chicken DT40 cell lines with known DNA damage response pathways - Rev3 mutant cell line (AID 743014); further: nearly all actives have a fitted effect of over 55% in size; further: potency means the concentration at half of the fitted maximal effect
[6] = target: Androgen receptor (Homo sapiens) (UniProt P10275); assay: qHTS assay to identify small molecule antagonists of the androgen receptor (AR) signaling pathway (AID 743035; active means well fitted inhibition curve with a large enough effect in the signal ratio in the repeat runs, not every such curve was filed as active; the % refers to the signal ratio)
Androgen receptor (Homo sapiens), sequence (P10275 whole entry, looked up): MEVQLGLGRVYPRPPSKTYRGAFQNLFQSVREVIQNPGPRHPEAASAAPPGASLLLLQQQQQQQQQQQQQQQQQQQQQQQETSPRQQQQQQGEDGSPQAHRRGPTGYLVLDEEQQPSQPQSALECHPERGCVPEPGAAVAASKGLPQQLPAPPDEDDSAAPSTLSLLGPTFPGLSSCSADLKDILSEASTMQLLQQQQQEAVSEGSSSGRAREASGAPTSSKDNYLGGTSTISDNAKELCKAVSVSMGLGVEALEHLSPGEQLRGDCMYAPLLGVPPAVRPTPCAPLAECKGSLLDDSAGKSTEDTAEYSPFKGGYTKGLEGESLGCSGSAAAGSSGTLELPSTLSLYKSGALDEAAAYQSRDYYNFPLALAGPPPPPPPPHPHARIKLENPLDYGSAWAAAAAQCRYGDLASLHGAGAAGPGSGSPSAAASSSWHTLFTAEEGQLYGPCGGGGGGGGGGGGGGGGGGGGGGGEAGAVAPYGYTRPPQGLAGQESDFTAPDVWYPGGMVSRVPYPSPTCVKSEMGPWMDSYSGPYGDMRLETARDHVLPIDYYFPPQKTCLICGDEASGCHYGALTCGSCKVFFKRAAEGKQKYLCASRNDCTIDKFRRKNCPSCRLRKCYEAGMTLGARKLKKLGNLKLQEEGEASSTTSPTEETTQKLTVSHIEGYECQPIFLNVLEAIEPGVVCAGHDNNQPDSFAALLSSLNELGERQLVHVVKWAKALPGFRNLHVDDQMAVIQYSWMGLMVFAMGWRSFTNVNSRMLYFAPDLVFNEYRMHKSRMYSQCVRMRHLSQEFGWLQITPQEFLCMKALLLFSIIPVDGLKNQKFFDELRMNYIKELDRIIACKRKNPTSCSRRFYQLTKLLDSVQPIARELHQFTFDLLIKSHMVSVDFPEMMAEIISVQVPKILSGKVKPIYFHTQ
In short: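 In this cell-based reporter screen, compounds were tested in concentration series against R1881-activated HEK293 cells expressing beta-lactamase under UAS control; after 16 h at 37C, FRET substrate was added and fluorescence read 2 h later.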

[7] = target: Androgen receptor (Homo sapiens) (UniProt P10275); assay: qHTS assay to identify small molecule agonists of the androgen receptor (AR) signaling pathway (AID 743036; active means well fitted activation curve with a large enough effect in the signal ratio in the repeat runs, with a control signal flat, not every such curve was filed as active; the % refers to the signal ratio)
In short: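 Beta-lactamase under UAS control, stably integrated in HEK293 GripTite cells, reports receptor activation. After 16 h compound treatment, cells received FRET substrate for 2 h at room temperature before fluorescence reading.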

[8] = target: Androgen receptor (Homo sapiens) (UniProt P10275); assay: qHTS assay to identify small molecule agonists of the androgen receptor (AR) signaling pathway using the MDA cell line (AID 743040; further: nearly all actives have a fitted effect of over 20% in size)
In short: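 Cell-based luciferase reporter: MDA-kb2, MMTV promoter (AR + GR response elements). 16 h compound exposure at 37C; ONE-Glo, 30 min RT, luminescence.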

[9] = target: Androgen receptor (Homo sapiens) (UniProt P10275); assay: qHTS assay to identify small molecule antagonists of the androgen receptor (AR) signaling pathway using the MDA cell line (AID 743042; further: nearly all actives have a fitted effect of over 55% in size)
In short: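 MDA-kb2 cells (human breast carcinoma, stably carrying an MMTV-luciferase reporter responsive to AR and GR) were plated at 3,000 cells/well and preincubated 5 hr at 37C, then given compound plus R1881 agonist for 16 h. ONE-Glo luminescence was read.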

Measured: Potency

OC[C@@H](O)[C@@H](O[C@@H]1O[C@H](CO)[C@H](O)[C@H](O)[C@H]1O)[C@H](O)[C@@H](O)CO
inactive: [1] | [2] | [3] | [4]

CC/C(=C(/CC)c1ccc(O)cc1)c1ccc(O)cc1
inactive and 48.6 µM (active): [3]
inactive: [4]
active: [1] 26.6 µM and 30.4 µM and 17.2 µM | [5] 29.8 µM and 27.3 µM | [2] 26.6 µM and 27.3 µM

CNC[C@H](O)c1ccc(O)c(O)c1
active: [1] 29.8 µM
inactive: [5] | [3] | [4]

Cc1ccc(C(C)(C)C)c(O)c1
inactive: [4]
inactive and 43.3 µM (active): [2]
active: [1] 54.5 µM

Oc1ccc(C(c2ccc(O)cc2)C(Cl)(Cl)Cl)cc1
inactive: [4]
active: [1] 24.3 µM | [2] 60.9 µM and 19.3 µM | [3] 49 µM

CCCCCCCCCCC(CO)CCCCCCCC (stereo not given)
inactive: [1] | [5] | [2] | [3] | [4]

NC[C@H](O)c1ccc(O)c(O)c1
inactive: [3] | [4]
active: [1] 23.7 µM and 21.7 µM | [2] 24.3 µM

Cc1ccc(C)c(O)c1
inactive: [1] | [5] | [2] | [3] | [4]

Cc1ccc2c(c1)C(=O)OC2=O
inactive: [1] | [5] | [2] | [3] | [4]

CC(C)(Oc1ccc(Cl)cc1)C(=O)O
inactive: [1] | [2] | [3] | [4]

Nc1cc(Cl)c(N)c(Cl)c1
inactive: [3] | [4]

Cc1ccc(S(=O)(=O)NCl)cc1
inactive: [1] | [2] | [3] | [4]

NCCS(=O)(=O)O
inactive: [1] | [5] | [2] | [3] | [4]

CCCCCC1C(=O)CCC1CC(=O)OC (stereo not given)
inactive: [1] | [5] | [2] | [3] | [4]

Clc1ccc(Sc2cc(Cl)c(Cl)cc2Cl)cc1
inactive: [1] | [5] | [2] | [3] | [4]

COc1ccc2nc(N)sc2c1
not listed: [5]
inactive: all other assays above

Brc1nc2ccccc2s1
inactive: [1] | [2] | [3] | [4]

CC(C)[C@@H]1CC[C@@H](C)CC1=O
inactive: [1] | [2] | [3] | [4]

CC(=O)Nc1ccc2c(c1)Cc1cc(NC(C)=O)ccc1-2
inactive: [1] | [2] | [3] | [4]

C=C[C@@]1(C)CC(=O)[C@]2(O)[C@@]3(C)[C@@H](O)CCC(C)(C)[C@@H]3[C@H](O)[C@H](OC(C)=O)[C@@]2(C)O1
active: [1] 26.6 µM and 30.6 µM | [2] 23.7 µM and 24.3 µM | [4] 26.6 µM and 38.6 µM

COC(=O)CC(=O)OC
inactive: [1] | [2] | [3] | [4]

C[C@]12C=CC(=O)C=C1CC[C@H]1[C@@H]3C[C@@H](O)[C@](O)(C(=O)CO)[C@@]3(C)C[C@H](O)[C@@]12F
inactive: [3] | [4]
active: [1] 68.6 µM | [2] 48.6 µM

IC(I)I
inactive: [1] | [5] | [2] | [3] | [4]

CC(=O)[C@H]1CC[C@H]2[C@@H]3CC=C4C[C@@H](O)CC[C@]4(C)[C@H]3CC[C@]12C
inactive: [1] | [2] | [3] | [4]
active: [5] 485 nM

CC(C)=CCO
inactive: [1] | [2] | [3] | [4]

CC1(C)NC(=O)N(c2ccc([N+](=O)[O-])c(C(F)(F)F)c2)C1=O
inactive: [3]
active: [1] 5.96 µM and 4.86 µM | [5] 10.6 µM and 3.86 µM | [2] 9.44 µM and 3.44 µM | [4] 61.1 µM

CC1(C)O[C@@H]2C[C@H]3[C@@H]4C[C@H](F)C5=CC(=O)C=C[C@]5(C)[C@@]4(F)[C@@H](O)C[C@]3(C)[C@]2(C(=O)CO)O1
inactive: [1] | [5] | [2] | [3] | [4]

FC(F)(F)C(Cl)Br (stereo not given)
inactive: [1] | [2] | [3] | [4]

CN(C)CCCN1c2ccccc2Sc2ccc(Cl)cc21
active: [1] 9.44 µM and 13.7 µM | [5] 9.44 µM and 27.3 µM | [2] 11.9 µM and 19.3 µM | [3] 24.5 µM | [4] 68.6 µM

CC/C=C\C/C=C\C/C=C\CCCCCCCC(=O)O
inactive: [1] | [3] | [4]
inactive and 60.6 µM (active): [2]

COc1ccc(-c2coc3cc(O)cc(O)c3c2=O)cc1
active: [1] 54.5 µM | [2] 27.3 µM
inactive: [4]

CC(=O)OC(C)C
inactive: [1] | [2] | [3] | [4]

O=C(O)COCCN1CCN(C(c2ccccc2)c2ccc(Cl)cc2)CC1 (stereo not given)
inactive: [3] | [4]

CCC(=O)O[C@H]1[C@H](O[C@@H]2[C@@H](C)[C@H](O[C@H]3C[C@@](C)(OC)[C@@H](O)[C@H](C)O3)[C@@H](C)C(=O)O[C@H](CC)[C@@](C)(O)[C@H](O)[C@@H](C)C(=O)[C@H](C)C[C@@]2(C)O)O[C@H](C)C[C@@H]1N(C)C
inactive and 36.1 µM (active): [2]
active: [1] 40.5 µM
inactive and 20.3 µM (active): [5]
inactive: [3] | [4]

COCCOCCOCCO
inactive: [1] | [5] | [2] | [3] | [4]

O=C(O)c1cc(=O)[nH]c(=O)[nH]1
inactive: [1] | [2] | [3] | [4]
